{"source": "PubChem BioAssay AID2314", "about": "(National Center for Advancing Translational Sciences (NCATS), 2010)", "note": "The campaign covered roughly 300,000 compounds. About 37,000 (12%) were called active. The entries come from a sample that favours actives as a whole. A number with no mark means an inactive call. Rule as the data show it: active = max response mostly above about 13% (no sharp cut-off); inactive = mostly below about 14%."}
{"experiment": "Cycloheximide Counterscreen for Small Molecule Inhibitors of Shiga Toxin; also: read at 38.3 µM for the half of the compounds with a filed dose; 0% is about no effect", "conditions": "cell reporter, cycloheximide protein synthesis inhibition counterscreen; stronger effect = higher value"}
{"molecule": "Cc1ccc(S(=O)(=O)N2CCN=C2SCc2c(F)cccc2Cl)cc1", "max response": "0.957%"}
{"molecule": "COc1ccc2c(c1)C(SCC(=O)NCc1ccccc1)CC(C)(C)O2", "note": "(stereo not drawn)", "max response": "-3.58%"}
{"molecule": "CN1C(=O)c2ccc(NC(=O)C3CCCCC3)cc2C1=O", "max response": "1.88%"}
{"molecule": "CN(Cc1c(F)cccc1Cl)S(=O)(=O)c1cccs1", "max response": "-2.55%"}
{"molecule": "Cn1c(=NC(=O)c2ccc3c(c2)OCCO3)sc2cc(S(C)(=O)=O)ccc21", "max response": "3.13%"}
{"molecule": "NC(N)=Nc1nc(-c2ccccc2)c2cc(Cl)ccc2n1", "max response": "-10.2%"}
{"molecule": "O=C1/C(=C/c2cccs2)CCC1C1CCCC1", "note": "(stereo not drawn)", "max response": "29.4% (active)"}
{"molecule": "Cc1ccc(O)c(CNc2nc3ccccc3n2C)c1", "max response": "35% (active)"}
{"molecule": "NC(=O)c1oc2ccccc2c1NC(=O)Cc1ccccc1", "max response": "-2.17%"}
{"molecule": "Cc1ccc(NC(=O)c2oc3ccccc3c2C)c([N+](=O)[O-])c1", "max response": "29.7% (active)"}
{"molecule": "COc1ccc(N2CCN(C(=O)CSc3ncnc4c3cnn4-c3ccc(OC)cc3)CC2)cc1", "max response": "-1.01%"}
{"molecule": "O=C(c1c(F)cccc1F)N1CCN(S(=O)(=O)c2ccc3c(c2)OCCO3)CC1", "max response": "13.2%"}
{"molecule": "CCOc1c(OC)cccc1C(=O)NCC1(c2ccccc2)CCCC1", "max response": "-2.45%"}
{"molecule": "CCN(CC)CCCNC(=O)c1cn(C)c2ccc(S(=O)(=O)N(C)C3CCCCC3)cc2c1=O", "max response": "-5.84%"}
{"molecule": "O=C(c1ccc(Cl)cc1)n1cnc2ccccc21", "max response": "-2.21%"}
{"molecule": "O=C1CN(C(=O)c2cc(F)cc(F)c2)c2ccccc2N1", "max response": "-6.12%"}
{"molecule": "COc1ccc(CN(C)C(=S)Nc2ccc(Cl)cc2Cl)cc1", "max response": "-0.677%"}
{"molecule": "O=C(NCCc1c[nH]c2ccccc12)c1cccc(Br)c1", "max response": "27.9% (active)"}
{"molecule": "O=C(CN1C(=O)NC2(CCCCC2)C1=O)NCCc1c[nH]c2ccccc12", "max response": "-0.529%"}
{"molecule": "COc1ccc(C(=O)Nc2ccnn2C2CCN(Cc3ccncc3)CC2)cc1", "max response": "7.85%"}
{"molecule": "O=S(=O)(NC1CCCCC1N1CCCCC1)c1ccc(Cl)cc1", "note": "(stereo not drawn)", "max response": "-6.15%"}
{"molecule": "Cc1[nH]n(C(N)=S)c(=O)c1N=Nc1ccc(Cl)cc1Cl", "max response": "12.2%"}
{"molecule": "CCc1cccc(NC(=O)CCCN2C(=O)C(c3ccccc3)Oc3cccnc32)c1", "note": "(stereo not drawn)", "max response": "11.2%"}
{"molecule": "CCOC(=O)C1(Cc2cccc(OC)c2)CCCN(C(=O)CCSC)C1", "note": "(stereo not drawn)", "max response": "28.4% (active)"}
{"molecule": "Cn1ccnc1SCC(=O)Nc1ccc2c(c1)OCCO2", "max response": "18%"}
{"molecule": "Fc1ccccc1CNC(=S)Nc1ccc(Cl)cc1", "max response": "6.56%"}
{"molecule": "CCn1cc(C(=O)NCc2ccc(OC)cc2OC)c(=O)c2ccc(C)nc21", "max response": "-2.54%"}
{"molecule": "Cc1[nH]nc(-c2ccc(OCc3cnn(-c4ccccc4)c3)cc2O)c1Oc1ccc(Cl)cc1", "max response": "0.856%"}
{"molecule": "CC(CN1CCOCC1)c1ccccc1", "note": "(stereo not drawn)", "max response": "2.67%"}
{"molecule": "CCC(=O)OCc1c(C(F)(F)F)nn(C)c1Oc1cccc(C(F)(F)F)c1", "max response": "-1.08%"}
{"molecule": "COc1ccc(N2CCN(S(=O)(=O)c3cc(Br)cnc3N)CC2)cc1", "max response": "-1.92%"}
{"molecule": "CCOc1ccc(C(=O)Nc2nccs2)cc1[N+](=O)[O-]", "max response": "28.1% (active)"}
{"molecule": "Cc1cc(NC(=O)CSc2nnnn2-c2ccc(F)cc2)no1", "max response": "-1.5%"}
{"molecule": "CN(CCOc1ccccc1)Cc1nc2cc(Cl)ccc2c(=O)[nH]1", "max response": "2.21%"}
{"molecule": "Clc1ccccc1SCc1nc2ccccc2[nH]1", "max response": "52.8% (active)"}
{"molecule": "COc1ccc(CNC(=O)CN(c2ccc(OC)c(Cl)c2)S(=O)(=O)c2ccc(C)cc2)cc1", "max response": "6.81%"}
{"molecule": "COc1ccc(OC)c(CCNC(=O)c2nn(C)c3c2CS(=O)(=O)c2ccccc2-3)c1", "max response": "-1.16%"}
{"molecule": "O=C(CSc1nccc(=O)[nH]1)Nc1ccc(N2CCOCC2)c(Cl)c1", "max response": "-2.31%"}
{"molecule": "O=C(CN1CCN(C(=O)C2CCCO2)CC1)Nc1c(Cl)cccc1Cl", "note": "(stereo not drawn)", "max response": "-1.69%"}
{"molecule": "CCOC(=O)N1CCN(CCC(=O)Nc2ccccc2)CC1", "max response": "-2.64%"}
{"molecule": "COc1ccc(C(=O)COC(=O)COc2ccc(C)c(C)c2)cc1", "max response": "-1.99%"}
{"molecule": "Cc1cc(=O)oc2c(C)c(OCC(=O)NCCN3CCOCC3)ccc12", "max response": "7.13%"}
{"molecule": "C=CCOc1ccc(/C=C/C(=O)OCC(=O)NC2CCCCCC2)cc1", "max response": "-2.39%"}
{"molecule": "NC(=O)c1ccc(NC(=O)COC(=O)c2c3c(nc4ccccc24)/C(=C\\c2ccc4c(c2)OCO4)CCC3)cc1", "max response": "38.8% (active)"}
{"molecule": "Cc1ccc(CNC(=O)CC2Sc3ccccc3NC2=O)cc1", "note": "(stereo not drawn)", "max response": "-1.23%"}
{"molecule": "CCC(C)NC(=O)c1ccc(N2CCC3(CC2)OCCO3)c([N+](=O)[O-])c1", "note": "(stereo not drawn)", "max response": "20% (active)"}
{"molecule": "CC1CCCN(C(=O)c2ccc3c(c2)C(=O)N(CCC2=CCCCC2)C3=O)C1", "note": "(stereo not drawn)", "max response": "2.05%"}
{"molecule": "CCCOc1cccc(C(=O)NCCCNC(=O)c2cccnc2)c1", "max response": "-1.77%"}
{"molecule": "CCC(C)[C@H]1COCCS(=O)(=O)N1Cc1ccc(C)cc1", "note": "(stereo partly drawn)", "max response": "1.06%"}
{"molecule": "Cc1ccccc1CSCC(=O)NC(=O)NC(C)(C)C", "max response": "9.92%"}
{"molecule": "CCN1N=C(c2ccccc2)CCC1=O", "max response": "-2.27%"}
{"molecule": "Cc1cc(S(=O)(=O)c2cc3ccc(O)c(C)c3oc2=O)ccc1F", "max response": "-4.92%"}
{"molecule": "Clc1ccccc1CSc1nnc(-c2ccco2)c(-c2ccco2)n1", "max response": "8.29%"}
{"molecule": "CCOCCCNC(=O)c1cn(CC(C)C)c(=O)c2c1c1ccccc1n2C", "max response": "1.59%"}
{"molecule": "COC(=O)c1ccc(NC(=O)c2ccco2)cc1", "max response": "25.4% (active)"}
{"molecule": "COc1cccc(C(=O)Nc2nc3ccc(S(C)(=O)=O)cc3s2)c1", "max response": "33.2% (active)"}
{"molecule": "COc1cc(NC(=O)c2cccs2)ccc1NC(=O)c1ccccc1Cl", "max response": "28.9% (active)"}
{"molecule": "CCOC(=O)c1ccccc1N1C(=O)C2Sc3[nH]c(=O)sc3C(/C=C/c3ccccc3)C2C1=O", "note": "(stereo not drawn)", "max response": "-1.12%"}
{"molecule": "Cc1cc(NC(=O)c2ccco2)c(=O)n(Cc2c(F)cccc2Cl)c1", "max response": "-2.05%"}
{"molecule": "C=C(C)CNC(=S)Nc1ccc(S(=O)(=O)Nc2cnc3ccccc3n2)cc1", "max response": "-1.53%"}
{"molecule": "O=C(Nc1ccccc1)c1ccco1", "max response": "18.8% (active)"}
{"molecule": "COc1ccc(CCN2C(=O)N(c3ccc(OC)cc3)C(=O)C2CC(=O)Nc2ccc(OC)cc2)cc1", "note": "(stereo not drawn)", "max response": "1.2%"}
{"molecule": "CN(CC(=O)Nc1ccccc1C(F)(F)F)C(=O)Cc1ccccc1F", "max response": "-1.32%"}
{"molecule": "COc1ccc(NC(=O)c2ccccc2[N+](=O)[O-])cc1OC", "max response": "3.51%"}
{"molecule": "O=C(Cn1cnc2ccccc2c1=O)Nc1cccc(S(=O)(=O)N2CCCCC2)c1", "max response": "7.05%"}
{"molecule": "CCC(Sc1nncn1C)C(=O)Nc1nnc(-c2ccc(Cl)cc2)s1", "note": "(stereo not drawn)", "max response": "11.6%"}
{"molecule": "Cc1ccc(OCCCC(=O)N2CCOCC2)c(C)c1", "max response": "51.4% (active)"}
{"molecule": "COc1ccccc1C1C(C(N)=O)=C(C)Nc2nc(CCCO)nn21", "note": "(stereo not drawn)", "max response": "-5.85%"}
